Laboratory results published in the supplement of paper PMC6555819.

test system: VDR:RXRa (NR concentration 270 nM, RXRa partner concentration 90 nM); experiment: PBM binding z-score (relative to random genomic background probes); higher = stronger binding; sequences stand for … in GC…GCGATTGACAGCGTAGAATGAAGG
Method: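 Protein-binding microarray (Agilent 4x180K custom design, double-stranded 60-nt probes: 5' GC cap, 34-nt variable region, 24-nt constant primer region; full probe sequence given). Purified or IVT nuclear receptor:RXRα heterodimers (3:1 NR:RXRα, mostly 270:90 nM) or homodimers were incubated for 1 h in PBS with 2% milk and no ligand, then detected with Alexa488 antibodies. Fluorescence from o1-orientation probes (~5 replicates averaged) was converted to z-scores against 500 random hg19 background probes. Variable regions are seed direct-repeat (DR0–DR5) sites, all their single-nucleotide variants and half-site ablations.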

Point of comparison: CCTACTGGGCCCAAAAGGTCATTGATGCCGATAA, PBM binding z-score 4.63. Against it:
- TCTAGTTGGTCACGCAGGTCACACACGACGGGTA — lower, 4.01
- CGTCAAAGTTCAAGGTAACGTAGCAGAAAGCAGC — lower, 3.6
- TGATTGAGGTTATAAGATCAGGGAACGTTGCAAA — lower, 1.01
- ATCGAAAGGTCGACGAGGTGTGTATACACCGTTT — lower, 3.81
- TAGCCTAGGTCATGGACCAGTATACCACGCGAAC — lower, 2.13
- CGTCAAAGTTCAAAGTAACGTAACAGAAAGCAGC — lower, 4.09
- ATCGAAAGGTCTTGAGGTGAGTATACAGAAAGGC — lower, 0.496
- CCGTCTGGGGCAGAAAGGTTACCATACCATCCGG — lower, 0.809
- TCAGCTAGGTCAGTTGGTCAGCTAACGAGCTGCC — lower, 0.211
- CGAACTAGGGCATCCAGGACAGTGAATACATTGA — lower, 0.492
- GCGACTGGGGCATCTGCAGGTTACCATAACTTAA — lower, -0.144
- CTCGAATGGTCGGTTGAGGTGAGTATACGGATAA — lower, -0.211
- TAGCCTAGGTCATGGGCCAGTACACCACGCGAAC — lower, 2.38
- AGAATGAGGTTATACGTATATCAGGGAAGAAAGT — lower, 1.69
- TCTCGGATGACACGAAGGTCAGAGCTTTCCAGAG — lower, 1.46
- ATACCCAGGTGATCGTGAGGTCGTTGATACTAAC — lower, 2.51
- ACAGACAGGTGAGTTAAGGTAACTCAGCTGGACG — lower, -0.161
- ACAGACAGGTGATGAAGCTAACTCAGGCTATCAT — lower, -0.278
- AGAATGAGGTTATACGTACATCAGGGAAGAAAGT — lower, 1.67
- AGAATGAGATTAAGATCAGGGAAACAGAATACAT — lower, -0.149
- CCAGACAGGTGAGAAGGTCACTCAGCCTCGATTA — lower, 2.66
- TCGAGTAGGTTACCAATGGGGCATTCACCTTTCT — lower, 0.284
- CTAACTAGGTCATTGACAGGACAGTGAATAGTAA — lower, 2.2
- TCTTGTAGATCAAGCTGGTTAAGAAAGCCTGAGT — lower, 0.112
- TCATAAAGGTAAACAGGTGAAAGTCCGTAAGTTA — lower, 1.64
- CCTACTGGGCCAAAGGTCATTGTTTCCAATGCTC — lower, 4.11
- AGTCTAAGTTCAGGACGAGGTAACGTAAAGCACG — lower, 2.58
- AGTCAATGTTCATCTAGGTAACGTAAGATATGCT — lower, -0.275
- CCTAGTTTGTCAAGGTCACACACGCTATAGGTAC — lower, 4.46
- TCTATTAGTTGATTAGGGCAAGCGAAACAGCGGA — lower, 0.402
- TCGAGTAGGTTCCCAATGGGGCATTCAGCTTTCT — lower, -0.37
- ATCGAAAGGTTGTGAGGTGAGTATACAGAAAGGC — lower, 0.652
- CCCTACGGGTCAAGGTTATAGCACGGGTGGTACG — lower, 3.26
- ATCTCTAGGTAACCAAGCTCAGTGAATGCCGAAC — lower, -0.169
- CCTAGCAGGCCAGGGTCAGTCAAGCATTTCGCTT — lower, 0.634
- ATCTCTAGGTAAAAGTTCAGAGAATCCCGAGGAT — lower, 1.43
- CCTAATGGGCCACGAAAGGTCATTGATTCAGTGA — lower, 4.33
- CCGACTGGGGCAGAAAGGTTAACATACCATCCGG — lower, 1.12
- TGGATGAGGTTAAAGATCAGGGAACGTGGCGTCG — lower, 2.32
